TDP1 inh = blocks human tyrosyl-DNA phosphodiesterase 1 | Potency, µM (series often up to 130 µM), most hits filed as inhibitors | AID 485290 | recombinant TDP1, AlphaScreen DNA substrate cleavage | 350,000 compounds, 0.28% hits; also: nearly all actives have a fitted effect of over 40% in size
Target sequence (Q9NUW8 whole entry, looked up): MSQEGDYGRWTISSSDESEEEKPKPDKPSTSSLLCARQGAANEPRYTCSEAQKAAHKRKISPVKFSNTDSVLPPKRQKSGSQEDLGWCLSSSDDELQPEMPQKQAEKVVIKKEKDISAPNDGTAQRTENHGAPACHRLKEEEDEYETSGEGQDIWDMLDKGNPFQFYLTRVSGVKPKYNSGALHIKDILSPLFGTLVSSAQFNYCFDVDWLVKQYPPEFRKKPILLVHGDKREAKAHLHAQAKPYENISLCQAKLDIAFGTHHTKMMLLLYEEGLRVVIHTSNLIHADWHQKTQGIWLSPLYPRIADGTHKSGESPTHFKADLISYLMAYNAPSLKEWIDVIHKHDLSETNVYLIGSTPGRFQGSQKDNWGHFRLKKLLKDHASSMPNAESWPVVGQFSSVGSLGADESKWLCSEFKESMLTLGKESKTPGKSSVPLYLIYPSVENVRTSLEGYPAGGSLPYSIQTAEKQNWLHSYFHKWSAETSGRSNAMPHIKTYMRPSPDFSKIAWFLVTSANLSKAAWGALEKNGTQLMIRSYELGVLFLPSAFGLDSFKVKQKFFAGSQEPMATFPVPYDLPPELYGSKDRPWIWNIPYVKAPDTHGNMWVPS
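Compounds were preincubated with Tdp1 (1 nM final) for 15 min at room temperature before substrate (15 nM final) started a 5 min reaction; beads (10 ug/ml final) were then added for 10 min before AlphaScreen detection.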
G9a block = inhibitors of human histone lysine methyltransferase G9a | G9a H3K9 monomethylation, AlphaScreen, 2 h | Potency, µM (highest dose often 102 µM), usual class: inhibitors | 350,000 compounds, 8.8% hits; also: nearly all actives have a fitted effect of over 75% in size
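AlphaScreen read-out: biotin-H3K9 peptide (500 nM) methylation by 20 nM enzyme with 20 uM SAM, 2 h at room temperature after 15 min compound preincubation; anti-monomethyl H3K9 antibody plus donor/acceptor beads, 10 min dark.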
Sfp inh = inhibitors of Bacillus subtilis Sfp phosphopantetheinyl transferase; 310,000 compounds, 3.5% hits; Biochemical Sfp PPTase activity, qHTS; Q9F4F7; AID 1490; Potency, µM, hits mostly inhibitors;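 also: the enzyme is Sfp with the accession as filed and its product quenches rhodamine fluorescence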
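Fluorescence-quenching assay: 15 nM Sfp-PPTase preincubated 15 min at room temperature with compound, then 5 uM rhodamine-CoA and 12.5 uM BHQ-2-labelled YbbR peptide added. Fluorescence (ex 525/em 598 nm) read at start and after 30 min; difference gives rate.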
BAZ2B inh = inhibitors of human BAZ2B bromodomain. Q9UIF8. AlphaScreen BAZ2B-H3K14Ac peptide displacement. Potency, µM (doses to about 114 µM), hits mostly inhibitors. 360,000 compounds, 4.4% hits; also: nearly all actives have a fitted effect of over 60% in size
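AlphaScreen displacement: compounds (up to 110uM) incubated 30 min at room temperature with a preformed 50 nM BAZ2B/50 nM biotinylated H3K14Ac peptide complex in PBS pH 7.4 with Tween-20. Donor and acceptor beads at 10 ug/mL final added, 20 min light-protected before reading.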
JMJD2A Tudor = inhibitors of human JMJD2A Tudor domain; O75164; AlphaScreen JMJD2A-Tudor / H3K4me3 peptide binding; Potency, µM (highest dose often 114 µM), most hits filed as inhibitors; 390,000 compounds, 4.4% hits; AID 504339; also: nearly all actives have a fitted effect of over 50% in size
HP1b chromo inh = inhibitors of HP1-beta chromodomain binding to methylated histone tails; AlphaScreen HP1-beta / biotin-H3K9me3 peptide binding; Potency, µM (series often up to 114 µM), hits mostly inhibitors; 390,000 compounds, 0.56% hits; AID 540317; also: nearly all actives have a fitted effect of over 70% in size
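HP1-beta protein (50 nM final) preincubated 30 min at room temperature with biotinylated H3(1-18)K9me3 peptide (50 nM) in PBS pH 7.4, 0.01% Tween-20, then compound added for 30 min. AlphaScreen streptavidin donor/nickel chelate acceptor beads (10 ug/mL final), 30 min dark, luminescence read.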
Hits are given with their value; 0 = inactive; ? = inconclusive; - = no result shown; [ ] = remark or other dose. Sampled rows, rich in hits. Any-hit rate of the full collection: about 12%. Calls follow the shape of the dose curve; as a rule, active = well fitted curve in the direction sought with a large enough effect; inconclusive = small, poorly fitted or top-dose-only effect, or another doubt; inactive = no such curve, though single readings can be large; an effect the other way counts as inactive or inconclusive.

SMILES	TDP1 inh	G9a block	Sfp inh	BAZ2B inh	JMJD2A Tudor	HP1b chromo inh
O=C(c1cccc(F)c1)N1CCC[C@@]2(CCN(c3ccccn3)C2)C1	-	0[12.7 µM]	0	-	-	-
Cc1ccc(S(=O)(=O)N2CCC(c3nnc(-c4cccc(C)c4)o3)CC2)cc1	0	3.5µM	-	0	0	0
CCC/C(=N\NC(=O)C1CCCC1)c1ccccc1	0	-	0	0	0	0
COC(=O)c1cc(O)cc(OC)c1Oc1cc(C)cc(O)c1C(=O)O	-	?	56µM	8.9µM	20µM	?
Cc1ccc(S(=O)(=O)Nc2ccc(O)c(Sc3ncn[nH]3)c2)cc1	0	?	0	0	0	0
COc1ccc(NC2CC(=O)N(c3cccc(C)c3)C2=O)cc1 (stereo unspecified)	0	0	0	0	0	0
COc1ccc(C(=O)NC2CCN(C(=O)NCc3ccccc3)CC2)cc1	0	0	0	0	0	0
CCOC(=O)C1CCN(S(=O)(=O)CCNC(=O)c2cccc(OC)c2)CC1	-	18µM	-	0	0	0
C[C@@H]1O[C@H](O[C@@H]2\C=C/C=C\C=C/C=C\C[C@H](C)OC(=O)/C=C\[C@H]3O[C@@H]3C[C@H](O)C[C@]3(O)C[C@@H](O)[C@@H](C(=O)O)[C@H](C2)O3)[C@@H](O)[C@H](N)[C@@H]1O (stereo in doubt)	0[21 µM]	0[12.7 µM]	0	-	-	-
O=c1c2ccccc2sn1-c1ccc(S(=O)(=O)N2CCCC2)cc1	0	-	3.2µM	7.1µM	11µM	1.4µM
COc1ccc(Nc2nnc(SCC(=O)Nc3ccc4[nH]c(=O)[nH]c4c3)s2)cc1	-	16µM	0	0	0	0
Cc1ccc(NC(=O)COC(=O)CCC(=O)c2ccc(C(C)(C)C)cc2)c([N+](=O)[O-])c1	0	11.2µM	0	?	?	?
Cc1ccc(N(CC(=O)NCCSc2ccccn2)S(C)(=O)=O)cc1	0	28µM	0	0	0	0
CCNC(=O)COC(=O)c1cccc(Br)c1	0	0	0	0	0	0
O=c1c(Cl)c(Cl)cnn1-c1ccccc1	0	0	0	0	0	0
Cc1ccc(C)c(NC(=O)CCC(=O)NNC(=S)Nc2ccccc2)c1	0	50.1µM	0	0	0	0
CCOCCCNC(=S)N(CCN(C)C)Cc1cc2cc3c(cc2[nH]c1=O)OCCO3	-	50µM	0	0	0	0
CCC(C)n1ncn(-c2ccc(N3CCN(c4ccc(O)cc4)CC3)cc2)c1=O (stereo unspecified)	0	7.9µM	0	0	89µM	?
CCCOc1ccc(-c2c(=O)n(OCC(=O)OCC)c3ccccc3[n+]2[O-])cc1	0	0	0	0	0	0
Nc1ccccc1SCc1c(Cl)cccc1Cl	0	0	0	0	0	0
CCn1cc(C(=O)OCC(=O)c2cc(C)n(-c3ccccc3F)c2C)c(=O)c2ccc(C)nc21	0	0	0	?	40µM	?
NC(=O)c1ccccc1-c1nc(-n2ccnc2)c2ccccc2n1	-	0[0.501 µM]	0	-	-	-
CCCCN(NC(C)=O)c1nc(Cl)nc(NC(C)C)n1	0	50.1µM	0	0	0	0
Oc1ccc(/C=N/n2c(COc3ccccc3)n[nH]c2=S)cc1O	-	10µM	56µM	?	3.2µM	?
CC1CCCN(S(=O)(=O)CCNC(=O)c2ccccc2)C1 (stereo unspecified)	-	?	-	0	0	0
SMILES	TDP1 inh	G9a block	Sfp inh	BAZ2B inh	JMJD2A Tudor	HP1b chromo inh
CCOC(=O)c1ccc(NC(=O)Cn2c(=O)cc(C(F)(F)F)c3c(C)nn(C)c32)cc1	0	0	-	0	0	0
Cc1ccccc1CN1C(=O)c2ccccc2Sc2ccc(C(=O)NC3CCCC3)cc21	0	0	-	0	0	0
Cc1[nH]nc2c1C(c1ccc(-c3ccc(Cl)cc3)o1)C(C#N)=C(N)O2 (stereo unspecified)	0	79µM	0	40µM	?	0
CN(C)c1ccc(-c2nnn(CC(=O)Nc3ccccc3N3CCOCC3)n2)cc1	0	50µM	0	?	?	0
Cc1nc(-c2ccc(S(=O)(=O)N3CCN(C4c5ccccc5-c5ccccc54)CC3)s2)cs1	0	56µM	0	0	0	?
Cn1cccc1CC(=O)N/N=C/c1ccc(Cl)c([N+](=O)[O-])c1	0	50.1µM	0	39.8µM	0	0
O=C(N/N=C/c1cccc([N+](=O)[O-])c1)c1cc[n+](CCO)cc1	0	0	0	50µM	0	0
CN(C)CCn1c(=S)[nH]c2ncccc2c1=O	0	28µM	50µM	0	0	0
CCOc1ccccc1-n1c(=S)sc2c(=O)n(-c3ccc(F)cc3)c(SCC(=O)O)nc21	-	0	0	0	0	0
COc1ccc(Cc2nnc(NC(=O)C3CCN(C(=O)c4ccco4)CC3)s2)cc1	0	79µM	0	0	0	0
Cc1csc(SCc2ccccc2C(=O)O)n1	0	0	0	0	0	0
O=C(CCc1nc(-c2ccccc2F)no1)Nc1cccc(C(F)(F)F)c1	0	0	-	0	0	0
CC[n+]1ccc(C[n+]2ccccc2)c2ccccc21	22µM	1.6µM	50µM	10µM	?	79µM
O=c1[nH]cnc2ncc(-c3ccc(O)cc3)nc12	-	-	-	-	79µM	0
CC(=O)NC(=S)Nc1ccc(-c2nc3ccc(C)cc3s2)cc1	0	-	0	0	0	0
CCCCNCCOCCOc1ccc(C)cc1[N+](=O)[O-]	0	18µM	0	?	2.8µM	?
Cc1ccc(OCCNc2cc(N3CCN(CCO)CC3)ccc2[N+](=O)[O-])cc1C	0	?	0	32µM	?	?
O=C(O)COc1ccc(/C=C2\SC(=Nc3ccccc3)N(c3ccccc3)C2=O)cc1	0	0	0	0	0	0
CC(=O)NC(CC(=O)Nc1cccc(S(=O)(=O)N2CCCCC2)c1)c1ccccc1 (stereo unspecified)	0	50µM	0	0	0	0
COc1ccc(Cc2nnc(NS(=O)(=O)c3ccc([N+](=O)[O-])cc3)s2)cc1	-	40µM	0	?	0	0
CC(=O)C1=C(O)C(=O)N(c2cccc(Br)c2)C1c1ccc(Br)cc1 (stereo unspecified)	0	?	0	0	0	0
Cc1cccc(OCCn2ccnc2)c1	0	?	0	0	0	0
CC1(C)CC2(CC(c3ccccc3F)c3ccc(O)c(O)c3O2)NC(=S)N1 (stereo unspecified)	0	-	8.9µM	45µM	40µM	?
CCOc1ccc(NC(=O)CC2C(=O)N(c3cccc(C)c3)C(=O)N2CCC2=CCCCC2)cc1 (stereo unspecified)	0	0	-	0	?	0
CCOC(=O)c1cc(-c2ccc(C)cc2)n(CCC(=O)NCCN(C)C)c1C	0	?	0	50µM	?	0
NC(=O)NC(=O)COC(=O)CNS(=O)(=O)c1ccc(F)c(F)c1F	0	0	0	0	0	0
O=S(=O)(Nc1ccc(O)c2ccccc12)c1ccc(F)cc1	-	-	-	-	50µM	?

Compound activity: PubChem BioAssay, National Center for Advancing Translational Sciences (NCATS)
